HCV inhibitor: inhibitors of hepatitis C virus infection. Huh7.5.1 HCVcc-Cre infection, luciferase reporter, 44 h. AID 651820. Potency, µM (top dose mostly 41.8 µM), hits mostly inhibitors. actives 3.4% (n = 340,000)
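Reporter virus HCVcc-Cre (~0.5 moi) infects cells exposed to compound; seeding density 1,000 cells/well with 4 h settling beforehand. Luminescence, 15 sec read, taken 44 h post-infection following a 15 min RT substrate incubation.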
Vaccinia Venus: vaccinia inhibition (Venus reporter); Vaccinia virus Venus reporter expression, fluorescence; Potency, µM (highest dose often 36.5 µM), most hits filed as inhibitors; actives 0.46% (n = 330,000); AID 720580; calls by dose curve; tested in A549 cells; note: nearly all actives have a fitted effect of over 30% in size
Vaccinia mCherry: inhibitors of vaccinia virus infection (mCherry reporter signal). Vaccinia virus mCherry reporter infection, fluorescence. Potency, µM (top dose mostly 36.5 µM), actives largely listed as inhibitors. actives 0.63% (n = 310,000). AID 720579; calls by dose curve; tested in A549 cells; note: nearly all actives have a fitted effect of over 35% in size
Pf growth 96h: P. falciparum growth inhibition at 96 hours; actives 6.9% (n = 320,000); AID 504834; Potency, µM (titrated, usually from 28.7 µM), hits mostly inhibitors; P. falciparum luciferase reporter growth, 96 h
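Infected RBCs, 2% Hct / 0.05% parasitemia final; luciferase-reporter P. falciparum; cpd 96 h, 37 C, 5% CO2; luciferase detection reagent; luminescence.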
NS1 inh: influenza NS1 inhibition | Potency, µM (series often up to 46.1 µM) | actives 0.4% (n = 270,000) | AID 2326; calls by dose curve; note: actives are rising curves; nearly all actives have a fitted effect of over 50% in size
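S. cerevisiae expressing influenza A NS1, grown in glucose, washed, then diluted 1:100 into pH 6.0 -URA galactose medium with 23 nl compound. Growth recovery read as OD600; NS1-free strain serves as control.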
Pf growth 48h: inhibits P. falciparum growth in the first generation, 48 h; P. falciparum luciferase growth in erythrocytes, 48 h; actives 5.9% (n = 310,000); AID 504832; Potency, µM (titrated, usually from 28.7 µM), most hits filed as inhibitors
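Here the parasites carry a stable luciferase gene and grow inside erythrocytes in Albumax-based RPMI medium with compound for one erythrocytic cycle. Activity is scored as loss of luminescent signal.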
Numbers stand for hits; . = inactive; ? = inconclusive; / = not tested or not shown; [ ] = dose if it differs, or a comment. An excerpt weighted towards active compounds, which were near 11% of everything screened. Unless noted, calls come from the whole dose curve; as a rule, active = well fitted inhibition curve with a large enough effect; inconclusive = small, poorly fitted or top-dose-only effect, or another doubt; inactive = no such curve, though single readings can be large or run the other way.

SMILES | HCV inhibitor | Vaccinia Venus | Vaccinia mCherry | Pf growth 96h | NS1 inh | Pf growth 48h
c1ccc(OCc2nn3c(-c4cccnc4)nnc3s2)cc1 | . | / | / | 11.7µM | . | ?
CCOC(=O)C1CCCN(C2=NC(=O)/C(=C/c3ccc(N(C)C)cc3)S2)C1 (configuration not stated) | . | . | ? | . | . | 6.6µM
O=C1C(=O)N(Cc2ccco2)C(c2cccc(Cl)c2)/C1=C(\O)c1ccc2c(c1)OCCO2 (configuration not stated) | . | . | / | . | . | .
S=c1[nH]nc(-c2ccncc2)n1/N=C/C=C/c1ccccc1 | . | . | . | ? | . | .
COc1ccccc1N1C(N)=NC(N)=NC1(C)C | . | . | . | . | . | ?
CCCc1cc(NCCOCCO)n2c(nc3ccccc32)c1C#N | / | . | . | / | / | /
c1ccc(CN2CCC(N3CCC(N4CCCCCC4)CC3)CC2)cc1 | ? | . | . | 8.28µM | . | 13.1µM
CC12CCC(=O)N1C(C(=O)Nc1cc(C(F)(F)F)ccc1N1CCCCC1)CS2 (configuration not stated) | 3.55µM | ? | . | ? | / | 9.28µM
Cc1nc2ccc(NC(=O)c3cccc(S(=O)(=O)N4CC(C)OC(C)C4)c3)cc2s1 (configuration not stated) | 2.8µM | ? | / | 8.3µM | . | /
Cc1nc(-c2ccccc2)cc(N2CCCC2)n1 | 8.9µM | / | / | . | . | .
COc1ccc(N2CCN(C(=O)CCCn3c(=O)c4cccn4c4cccnc43)CC2)cc1 | . | / | / | . | . | 12µM
C=C(C)CNC(=S)Nc1cccc2cnccc12 | ? | . | . | . | . | .
O=C(Nc1csc(Cl)c1)c1ccccc1 | . | . | . | / | / | /
CCOc1ccccc1NC(=O)CSc1nnc(-c2cnccn2)n1C | . | / | / | 1.9µM | . | .
CCN1CCN(S(=O)(=O)c2ccc3[nH]c(=O)oc3c2)CC1 | . | . | . | ? | . | /
Cc1ccc(Cl)cc1NC(=O)C1CCCN(S(C)(=O)=O)C1 (configuration not stated) | . | / | / | 10.4µM | . | .
c1ccc(C(c2ccccc2)N2CCN(c3nc4ccccc4n4cnnc34)CC2)cc1 | ? | . | . | 1.7µM | . | 1.9µM
CCOc1ccccc1Nc1ncccc1C(=O)N1CCCC1 | . | ? | . | . | . | ?
COc1ccc(CNCCc2ccc(Cl)cc2)c(OC)c1OC | ? | / | / | . | . | .
CC(C)(C)[C@]1(O)CCN2CC3c4ccccc4CCc4cccc(c43)[C@@H]2C1 (some centres not stated) | / | / | / | 12µM | . | 13µM
COc1ccccc1-c1cc(C(=O)N/N=C/c2ccc(C)s2)c2ccccc2n1 | ? | . | ? | 1.5µM | ? | /
CCN(CC)Cc1c(O)ccc2c1O/C(=C\C=C\c1ccccc1)C2=O | . | . | . | ? | . | ?
C/C(=N\NC(=S)NC(C)C)c1ccccc1OC(F)F | 14µM | . | . | 8.3µM | / | .
COc1ccc(Nc2nc(N3CCCCC3)c3ccccc3n2)cc1 | ? | ? | ? | 4.65µM | . | 7.38µM
CCCCCCOC(=O)c1ccc(NC(=O)c2cc(OC)c(OC)c(OC)c2Br)cc1 | . | . | / | / | ? | ?
SMILES | HCV inhibitor | Vaccinia Venus | Vaccinia mCherry | Pf growth 96h | NS1 inh | Pf growth 48h
CC(C)COc1ccc(N)cc1OCC(C)C | 2.8µM | . | . | . | / | .
O=C(O)C1Cc2ccccc2CN1C(=O)c1ccccc1Cl (configuration not stated) | . | . | . | . | . | .
CC1=C(C)CC(C(=O)NCc2cccc(Cl)c2)C(C(=O)O)C1 (configuration not stated) | / | / | / | 13µM | . | .
CCN(CC)c1ccc(/C=N/NC(=S)NCc2ccccc2)cc1 | . | . | . | 9.3µM | . | 13µM
Cc1ccc(NS(=O)(=O)c2c(C)[nH]c(C)c2C(=O)N2CCCC2)cc1 | . | .[7.34 µM] | .[7.34 µM] | . | . | .
CS(=O)(=O)c1nc([N+](=O)[O-])nn1CCCc1ccccc1 | ? | . | . | / | / | /
